# Compounds with a hit are over-represented: about 2.8% of the library has one in this group of screens.
# HEK293 viab = GF-AFC viability counterscreen for inhibitors of alpha-synuclein gene (SNCA) expression; HEK-293-SNCA-luc viability, GF-AFC fluorescence, 24 h; 0.12% of 150,000 active; Potency, µM (top dose mostly 57.1 µM), inactives show at the highest dose activity change, negative = cytotoxicity, actives largely listed as cytotoxic;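 note: potency is the fitted concentration of half-maximal effect; 0% = DMSO-treated cells and -100% = medium-only wells without cells; nearly all actives have a fitted effect of over 30% in size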
#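 HEK-293-SNCA-luc cells (1500/well) plated 24 h, then exposed 24 h to a dilution series; GF-AFC added 30 min at 37C, fluorescence 405/540 nm; normalised to medium-only and DMSO wells, Hill fit.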
# IP6K1 inh = Primary qHTS assay for small molecule inhibitors of Inositol hexaphosphate kinase 1 (IP6K1); Inositol hexakisphosphate kinase 1 (Homo sapiens), Q92551; IP6K1 kinase, ADP-Glo luminescence, 2 h; hits give low values; activity change, % (series mostly up to about 58 µM); 0.81% of 140,000 active; in the data active = activity change below about -25%; note: % is set by controls: 0 for no effect and ±100 for the full control effect
# Target sequence (Q92551 whole entry, looked up): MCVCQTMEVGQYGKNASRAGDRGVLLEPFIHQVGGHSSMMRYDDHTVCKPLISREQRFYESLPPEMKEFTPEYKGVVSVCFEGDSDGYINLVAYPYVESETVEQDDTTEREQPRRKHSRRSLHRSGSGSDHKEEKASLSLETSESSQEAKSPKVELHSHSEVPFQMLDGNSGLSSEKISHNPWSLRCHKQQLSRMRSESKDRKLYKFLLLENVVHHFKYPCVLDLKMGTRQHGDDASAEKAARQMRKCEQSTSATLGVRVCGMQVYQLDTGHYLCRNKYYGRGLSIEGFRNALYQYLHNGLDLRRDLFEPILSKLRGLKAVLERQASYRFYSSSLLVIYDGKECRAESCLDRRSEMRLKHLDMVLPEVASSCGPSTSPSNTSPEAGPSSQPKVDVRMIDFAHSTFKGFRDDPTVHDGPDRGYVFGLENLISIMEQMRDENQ
#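 ADP-Glo luminescence measures ADP made by human IP6K1 during a 2 h RT reaction with ATP/IP6 (mix at 1.3 mM/130 uM); top library doses 57.5 and 19.1 uM final.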
# SNCA expr inhib = Primary qHTS assay for inhibitors of alpha-synuclein gene (SNCA) expression; HEK-293 SNCA-luciferase knock-in, luminescence, 24 h; 0.17% of 140,000 active; AID 1671194, 2021; Potency, µM (doses to about 57.2 µM), for inactives: at the top dose activity change, negative = inhibition, actives largely listed as inhibitors;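 note: potency is the fitted concentration of half-maximal effect; plate controls were DMSO cells for no effect and cell-free wells for full effect; nearly all actives have a fitted effect of over 45% in size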
# KDM5B inh = Primary screen for KDM5B Histone Demethylases FDH-coupled qHTS. Potency, µM (series often up to 57.7 µM), actives largely listed as inhibitors. 2.6% of 220,000 active. Lysine-specific demethylase 5B (Homo sapiens), Q9UGL1. KDM5B demethylase, FDH-coupled NADH fluorescence (FDH is formaldehyde dehydrogenase); note: potency is the fitted concentration of half-maximal effect; 0% is about no effect; nearly all actives have a fitted effect of over 70% in size
#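 Measured: NADH fluorescence change, 30 min, RT. System: KDM5BΔAP 200 nM final, H3K4me3 peptide, α-KG, Fe(II), ascorbate, NAD⁺ plus FDH, pH 7.5 HEPES. Compounds: titrated, 10 min pre-incubation with enzyme.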
# IP6K1 conf = Confirmatory qHTS assay for small molecule inhibitors of Inositol hexaphosphate kinase 1 (IP6K1). Potency, µM (doses to about 49 µM), for inactives: at the highest dose activity change, negative = inhibition, most hits filed as inhibitors. AID 1645852, 2021. 13% of 1,200 active. shares compounds with IP6K1 inh. recombinant IP6K1 kinase, ADP-Glo luminescence, 2 h; note: potency is the fitted concentration of half-maximal effect; % is set by controls: 0 for no effect and ±100 for the full control effect; nearly all actives have a fitted effect of over 65% in size
# * = called active by the depositor; i = inactive; ? = inconclusive; . = not tested or not shown; [ ] = dose if it differs, or a comment. Unless noted, calls come from the whole dose curve; as a rule, active = well fitted curve in the direction sought with a large enough effect; inconclusive = small, poorly fitted or top-dose-only effect, or another doubt; inactive = no such curve, though single readings can be large; an effect the other way counts as inactive or inconclusive.
SMILES,HEK293 viab,IP6K1 inh,SNCA expr inhib,KDM5B inh,IP6K1 conf
Cc1ccccc1C(=O)NC1CCCN(c2ccc3nnc(-c4ccccc4)n3n2)C1 (configuration not stated),.,2,.,.,.
NC1CCc2nn(CC(=O)N3CCN(c4ncccn4)CC3)c(=O)n2CC1 (configuration not stated),-2%,-13,-2%,?,.
C[C@@H]1CCN(C(=O)CC#N)C[C@H]1N(C)c1ncnc2[nH]ccc12,-22%,.,?,.,.
O=C(NCCc1ccc(F)cc1)C(=O)NCC(c1cccs1)S(=O)(=O)c1ccccc1 (configuration not stated),-17%,-30*,22%,i,-3%
Cn1ccnc1C(O)c1cc2n(n1)CCN(C/C=C/c1ccccc1)C2 (configuration not stated),-9%,8,2%,i,.
Cc1noc(-c2ccc(N3CCC(C)CC3)c([N+](=O)[O-])c2)n1,-7%,-36*,90%,i,?
CC1=C(C(=O)OC(C)C)C(c2cccc([N+](=O)[O-])c2)C(C(=O)OC2CN(C(c3ccccc3)c3ccccc3)C2)=C(N)N1 (configuration not stated),-10%[23.9 µM],1,-41%[25.6 µM],.,0%
CN(Cc1cccs1)c1nc(-c2ccccc2C(F)(F)F)nc2ccccc12,.,.,.,.,8%
CC(=O)N1CCCC(c2nn(-c3ccccn3)c(=O)[nH]2)C1 (configuration not stated),4%[87.6 µM],-25*,-16%[87.6 µM],.,5%
CC(C)c1cccc(C(C)C)c1NC(=O)COc1ncnc2ccccc12,.,.,.,i,.
CC(C)OP(=O)(OC(C)C)C(O)c1ccc(N(C)C)cc1 (configuration not stated),.,.,.,i,.
CC(C)C(=O)N1c2ncnn2C2(CCCCC2)[C@@H]2CCCC[C@@H]21,5%,-30*,-20%,?,-17%
CCCN(C(=O)Cn1ncc2c([nH]c3ccccc32)c1=O)c1ccc(F)cc1,14%,-37*,-29%,i,-16%
CCOC(=O)c1cnc2c(C)cc(C)cc2c1Nc1cccc(C(=O)O)c1,-11%,-26*,40%,i,?
Cc1cc(-c2cnc(N)c3c(-c4ccc5scnc5c4)csc23)n(C)n1,-36%,-31*,.,.,?
COCc1cc(NCCSCc2ccccc2C)ncn1,3%,-16,14%,i,.
CCOc1ccc(/C=C(\C#N)C(=O)Nc2sc3c(c2C(=O)OC)C(C(=O)OC)CC3)cc1OC (configuration not stated),-4%,-29*,-12%,?,2.9µM*
CNC(=O)[C@@H]1CCCN1C(=O)c1cccc(-c2ccccc2OC)c1,6%[12.5 µM],-5,2%[87.6 µM],.,.
Cc1ccccc1[C@@H]1CN(C(=O)CCC(=O)NC2CCCC2)C[C@H]1C(=O)O,-5%,-35*,-15%,i,13%
COc1ccc(CN2C[C@H]3CN(Cc4cnn(C)c4)CCN3C2=O)cc1,9%[87.6 µM],-30*,-6%[87.6 µM],?,?
FC(F)(F)c1ccccc1-c1nc(NCc2ccc(Cl)cc2)c2ccccc2n1,.,.,.,.,-2%
O=C(c1ccccc1)N1Cc2[nH]cnc2C[C@H]1c1nc(-c2ccc(Cl)cc2)no1,-19%[87.6 µM],-39*,?,i,?
O=C(Cc1ccc(NC(=O)N2CCSc3ncccc32)cc1)NCCc1ccccc1,-2%,-33*,1%,?,-17%
COc1ccc(NC(=O)c2cc(-c3ccc[nH]3)n[nH]2)cc1F,-2%,13,1%,i,?
CN1CCN(c2cc(N3CCCC(CN4CCCCC4)C3)nc(N)n2)CC1 (configuration not stated),-24%,0,1%,i,.
Cc1ccc(C)c(NC(=O)N2CCC(Oc3ncccc3C(=O)N3CCOCC3)C2)c1 (configuration not stated),0%,16,-19%,i,.
CC(=O)NCC(=O)N1CC[C@@H]2COCCN(Cc3cccnc3)[C@@H]2C1,10%,-3,7%,?,.
